This passage reports binding signal results from publication PMC7819943, “Rice protein-binding microarrays: a tool to detect cis-acting elements near promoter regions in rice”.

Whole data set: some 68,000 sequences, median “fluorescence intensity (a.u.)” near 9,100, cut for the highest 2% near 16,000. The entries come from a sample that favours the highest values as a whole.

The test deals with OsWRKY34 (Oryza sativa, UniProt Q0JBA9 1-250). In words: protein-binding microarray (RPBM); PBS, 2% BSA, 51.3 ng/ul salmon testes DNA, 50 uM zinc acetate, 200 nM TF, 25 C, 1 h; high values mean tight binding. To be noted: protein: recombinant; tags: N-terminal polyhistidine and DsRed monomer fusion (pET32a); label: CyDye5-dUTP incorporated in the synthesized complementary strand; 3' TTTTT single-stranded linker to array surface; dsDNA, one strand shown. The procedure, abridged: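 An Axon 4000B scanner gave the binding signal as per-feature fluorescence intensity in arbitrary units. This followed washing of a custom Agilent array that had been incubated for 1 h at 25 °C with 200 nM protein in PBS, 2% BSA, salmon testes DNA and 50 µM zinc acetate. The proteins were transcription factors fused at the N-terminus to polyhistidine and DsRed, expressed in E. coli BL21-CodonPlus and purified on Ni–NTA.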
Sequence of OsWRKY34 (Q0JBA9 entry or part of it): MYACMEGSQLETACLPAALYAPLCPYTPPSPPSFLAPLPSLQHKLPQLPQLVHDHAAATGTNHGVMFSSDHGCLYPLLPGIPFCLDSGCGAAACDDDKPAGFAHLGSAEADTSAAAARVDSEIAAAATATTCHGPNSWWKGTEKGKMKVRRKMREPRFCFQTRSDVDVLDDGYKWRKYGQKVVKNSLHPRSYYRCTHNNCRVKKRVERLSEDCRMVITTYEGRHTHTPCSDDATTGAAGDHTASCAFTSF
In the case of “CATCTTCGCAGCAACTCAGTCATCAGCCCATAGCCATTTACGGAGTCACCTAGTGCAG”, the binding signal was 8950 fluorescence intensity (a.u.).
To “GTGCTGGAGGGAGGGAACGGGGAACGTGGCAACTGACACGCGGAGTCACCTAGTGCAG” belongs 9030 fluorescence intensity (a.u.); to “ACAATGGCACGGTCTACAAAATATATTTTTGACCTTATTTCGGAGTCACCTAGTGCAG”, 8440 fluorescence intensity (a.u.).
As to “CTTATTTCAAATGTGTGGGTATACATATGTGCACATATATCGGAGTCACCTAGTGCAG”, the binding signal is 8440 fluorescence intensity (a.u.).
The figure for “AGCGTCGCTGCCATCATCGCCGTCGCGTCGCTCGTCGCCGCGGAGTCACCTAGTGCAG” is 8220 fluorescence intensity (a.u.).
To “GCGTCGCCTGCCGCCTCCGCTTCCGCTCCACTCCGCTTCGCGGAGTCACCTAGTGCAG” belongs 12000 fluorescence intensity (a.u.); to “CTTTTGTGCTCATCTGAACTTCTGAAGTATCATAAAGAAGCGGAGTCACCTAGTGCAG”, 31400 fluorescence intensity (a.u.); to “CGGTGGTGGTGGTGGTGCCTTGGCTAGTTTGGCCGGCGCGCGGAGTCACCTAGTGCAG”, 14300 fluorescence intensity (a.u.).
The figure for “CTGCTGCATCTGCACTGCATGGCCATGCCCACACACTTGGCGGAGTCACCTAGTGCAG” is 8050 fluorescence intensity (a.u.).
Turning to “TTTTTTTCTTTCCGTATCTTTTTCTTTTTTTGGTTTTTTACGGAGTCACCTAGTGCAG”, the binding signal was 8410 fluorescence intensity (a.u.).
Regarding “TACTACTCTCGTGTGGCAAAATTTTGTCTTAGTTCTTGAACGGAGTCACCTAGTGCAG”, the binding signal was 8100 fluorescence intensity (a.u.).
To “CTCCGCATCCCTCTCGCTCCTACCTTACCCCTCGCCGCCACGGAGTCACCTAGTGCAG” belongs 10200 fluorescence intensity (a.u.).
For “AAACATGTGCTAAAAAGTCAACGGTGTCAAATATTTCGAACGGAGTCACCTAGTGCAG”, the binding signal is 15600 fluorescence intensity (a.u.).
To “CGGCTTCTCGCTTTCTTGTTTCTCGTGGAGTTGCTTTTTTCGGAGTCACCTAGTGCAG” belongs 17500 fluorescence intensity (a.u.); to “TGTTAGTATTAGGGTGCTTTTGGGTTTGGGGTTTCTGCCACGGAGTCACCTAGTGCAG”, 24200 fluorescence intensity (a.u.).
As for “TTCCTTCTTCCTTCTTTTTTTCTCTCTTCTCCTTTTTTTTCGGAGTCACCTAGTGCAG”, the binding signal was 10300 fluorescence intensity (a.u.).
To “GCTCCGTGGCACTATTTTTTTTTTACCGCGAATCCTCCAACGGAGTCACCTAGTGCAG” belongs 9550 fluorescence intensity (a.u.); to “CTCCGTAAGCTCCAGCCCACTGCCACCGCTGCTCCAGCTACGGAGTCACCTAGTGCAG”, 8250 fluorescence intensity (a.u.); to “TTTTTTGTTTTTTCTTTGAATTCTTTCCTTACGATTTTTGCGGAGTCACCTAGTGCAG”, 13400 fluorescence intensity (a.u.).
The figure for “CACTAAACGGCCAAAATCTTCCATCGTATAGTTACGTCACCGGAGTCACCTAGTGCAG” is 8410 fluorescence intensity (a.u.).
The figure for “GTTGGGGTGGTTGGTTTGGGGATCCCCTGTTGTACCCTGCCGGAGTCACCTAGTGCAG” is 10700 fluorescence intensity (a.u.).
As for “TAGCACTAAAACGAGAGGCCTTTTGATTTAGATTTTGCCACGGAGTCACCTAGTGCAG”, the binding signal is 21900 fluorescence intensity (a.u.).
In the case of “AATTACTATAACACATCTTCCTAACAAATGCACCTCAATACGGAGTCACCTAGTGCAG”, the binding signal is 8050 fluorescence intensity (a.u.).
The figure for “TAACTGCGTTGACATGTCGCCTTGCTATACTCACATTCTTCGGAGTCACCTAGTGCAG” is 9470 fluorescence intensity (a.u.); for “ATCTTTCTTATGCTGGCCATGATCTATGTTGCTGTTTTTGCGGAGTCACCTAGTGCAG” it is 17700 fluorescence intensity (a.u.); for “GTATTATTGTCCCTTACATTGCTAACTCAATGTTGTATTACGGAGTCACCTAGTGCAG” it is 8130 fluorescence intensity (a.u.).
On to “CTGCGGCCCGGCGGGAGTGGGAGGGGCGGCGGGCCGGACCCGGAGTCACCTAGTGCAG”, for which the binding signal was 9720 fluorescence intensity (a.u.).
With “ATCCGTTTTATATTATAAATCATTTGACTTTTTCTATTAGCGGAGTCACCTAGTGCAG”, the binding signal is 8510 fluorescence intensity (a.u.).
The figure for “AAGCGGGGATTTTATGTGGGCAGTGGGTTTTCTTCTTAAACGGAGTCACCTAGTGCAG” is 19300 fluorescence intensity (a.u.).
With “TTCGTTTTGACTTTTTTCTTAGTAAAACTTTTATGTTTGACGGAGTCACCTAGTGCAG”, the binding signal was 11600 fluorescence intensity (a.u.).
The figure for “CGGGCGATTCTAGGGTTATGGTTAGGGTTTTTTTTATTTTCGGAGTCACCTAGTGCAG” is 14500 fluorescence intensity (a.u.); for “ATTTGTATTTGTTTTTTGTTTGTTAGTATTAGGGTGCTTTCGGAGTCACCTAGTGCAG” it is 9720 fluorescence intensity (a.u.).
As to “TTCTACTTCTACACCTCGCAATGAAAAAAACAAATTTGACCGGAGTCACCTAGTGCAG”, the binding signal was 8060 fluorescence intensity (a.u.).
The figure for “CTCCCTCCTTTTCTAAATGTTTGACACCATTGACTTTTTTCGGAGTCACCTAGTGCAG” is 8470 fluorescence intensity (a.u.); for “CTCTCTCGCTTCTTCTCTGTGTGTGTGTTGCGTGGTGGGGCGGAGTCACCTAGTGCAG” it is 23800 fluorescence intensity (a.u.); for “TTCGTGCACGCGGTCCATGCACCAGCCACCATTCCCTTCGCGGAGTCACCTAGTGCAG” it is 8350 fluorescence intensity (a.u.).
Consider “GGTTGACCGTAGTCAACTCGCCACGTTGACTAGAACCGAGCGGAGTCACCTAGTGCAG”, for which the binding signal is 17900 fluorescence intensity (a.u.).
“CCATGCTCGCGGCGTTTACTTTCCTCACTATTTTTTAGATCGGAGTCACCTAGTGCAG”: the binding signal was 9410 fluorescence intensity (a.u.).
Regarding “GTGGCAATGCAAACTCGTCTTGGAACCCACTGCTTTGCCTCGGAGTCACCTAGTGCAG”, the binding signal was 8192 fluorescence intensity (a.u.).
To “CAGTTAGGGGTGGGCATTCGGTCAGACCGAAAAATTCGGTCGGAGTCACCTAGTGCAG” belongs 15500 fluorescence intensity (a.u.).
The figure for “CGGAGGGGTTGGGCTTGCGGGCGGCGTGTACCTTGTGCACCGGAGTCACCTAGTGCAG” is 9410 fluorescence intensity (a.u.); for “TCACCACCACCATCACAACCCAATCCCAATCCAAACCACCCGGAGTCACCTAGTGCAG” it is 8530 fluorescence intensity (a.u.).
Turning to “ACTCCCTCCGTTTCAAAATGTTTGACATCATTGACTTTTTCGGAGTCACCTAGTGCAG”, the binding signal is 11100 fluorescence intensity (a.u.).
On to “CCATTGTTTTCTTCTTGTCCTTTTAGAGATGTTGGGTACACGGAGTCACCTAGTGCAG”, for which the binding signal was 8240 fluorescence intensity (a.u.).
For “GTCCTGCTACGCATACTCTCCCCTCTGACTCTTTGCGCCACGGAGTCACCTAGTGCAG”, the binding signal was 8250 fluorescence intensity (a.u.).
